Activity calls are given as the source filed them. Unless noted, the rule behind the calls is not given here.

The text below walks through data of PubChem BioAssay.

A short description of experiment [1]: resazurin metabolic signal in HepG2 cells – cell-based, resazurin fluorescence, 24 h, PK04 Diversity Set, profiling panel (AID 1172). Note: test concentration not given here. To be noted: HepG2 viability, higher = more signal. (In general: Alamar Blue is a resazurin reagent that responds to reducing activity.)
Experiment [2] in a line: budding yeast growth changes without added modifier – OD600, strain BY4716, 24 h, basal condition, primary screen (AID 1173). The conditions noted are these: S. cerevisiae BY4716 growth, OD600, 24 h; higher = more signal, called active from +8 up or from −8 down.
The nature of experiment [3]: viability profiling in MM1S myeloma cells – cell-based, resazurin fluorescence, basal, 24 h, PK04 Diversity Set, profiling panel (AID 1174).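 Note: MM1S multiple myeloma cell line; test concentration not given here.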 The conditions noted are these: higher = more signal, called active from +8 up or from −8 down.
Experiment [4] concerns the target Dihydroorotate dehydrogenase (quinone), mitochondrial (Plasmodium falciparum (isolate 3D7)) (UniProt Q08210). Kind of experiment: inhibition of P. falciparum DHODH – biochemical, C-terminal His tag, absorbance 600 nm, primary screen (AID 1175).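 Note: recombinant parasite enzyme with a five histidine tag at its C terminus; test concentration not given here.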 To be noted: PfDHODH enzyme, DCIP absorbance 600 nm; higher = more signal, called active from +8 up or from −8 down.
Experiment [5] in a line: inhibition of PAO1 biofilm formation – strain PAO1, LB-PBS medium, absorbance 600 nm, primary screen (AID 1176). Note: test concentration not given here. The conditions noted are these: P. aeruginosa PAO1 growth/biofilm, A600, 12 h; higher = more signal.
Experiment [6] in a line: growth modulation of vineyard yeast isolate – strain RM11-1a, OD600, basal, 24 h, primary screen (AID 1177).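 Note: cultures grown under basal conditions with no added stressor; test concentration not given here.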 To be noted: S. cerevisiae RM11-1a growth, OD600, 24 h; higher = more signal, called active from +8 up or from −8 down.
A short description of experiment [7]: growth of efflux-deficient E. coli DRC39 – strain DRC39, OD650, 24 h, E. coli filamentation inducers, primary screen (AID 1178).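 Note: growth measured as culture turbidity by optical density at 650 nm; test concentration not given here.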 The conditions noted are these: E. coli DRC39 acrAB, higher = more signal, called active from +8 up or from −8 down.
The nature of experiment [8]: growth of efflux-deficient E. coli DRC39 – strain DRC39, OD650, 48 h, E. coli filamentation inducers, primary screen (AID 1179).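 Note: screen aims at cell division blockers that make cells filament.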 To be noted: E. coli DRC39 delta-acrAB growth, higher = more signal, called active from +8 up or from −8 down.
A short description of experiment [9]: viability profiling in RPMI8226 myeloma cells – cell-based, resazurin fluorescence, basal, 24 h, PK04 Diversity Set, profiling panel (AID 1180).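 Note: RPMI8826 multiple myeloma cell line at 5000 cells per well; test concentration not given here.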 To be noted: higher = more signal.
Experiment [10] addresses E3 ubiquitin-protein ligase XIAP (Homo sapiens) (UniProt P98170). Kind of experiment: small molecules binding XIAP protein – biophysical, small-molecule microarray, fluorescence 635 nm, primary screen (AID 1181).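 Note: score merges 667 nm emission and signal to noise over triplicate slides.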 The conditions noted are these: higher = more signal.

Chain of Dihydroorotate dehydrogenase (quinone), mitochondrial (Plasmodium falciparum (isolate 3D7)) (Q08210 whole entry, looked up): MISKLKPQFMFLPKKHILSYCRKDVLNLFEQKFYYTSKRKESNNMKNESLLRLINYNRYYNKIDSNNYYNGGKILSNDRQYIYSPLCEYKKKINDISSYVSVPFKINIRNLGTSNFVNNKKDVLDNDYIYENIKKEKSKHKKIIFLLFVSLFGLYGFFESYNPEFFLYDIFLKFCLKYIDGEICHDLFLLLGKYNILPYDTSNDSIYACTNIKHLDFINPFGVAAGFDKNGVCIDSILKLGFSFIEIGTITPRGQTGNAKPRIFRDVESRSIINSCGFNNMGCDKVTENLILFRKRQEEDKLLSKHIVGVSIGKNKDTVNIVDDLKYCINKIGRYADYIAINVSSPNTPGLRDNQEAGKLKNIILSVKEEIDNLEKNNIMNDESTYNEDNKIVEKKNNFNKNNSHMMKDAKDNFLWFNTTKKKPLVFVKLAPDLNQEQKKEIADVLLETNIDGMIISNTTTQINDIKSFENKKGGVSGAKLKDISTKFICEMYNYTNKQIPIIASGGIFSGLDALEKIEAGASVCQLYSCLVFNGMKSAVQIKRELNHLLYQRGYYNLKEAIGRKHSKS
Chain of E3 ubiquitin-protein ligase XIAP (Homo sapiens) (P98170 whole entry, looked up): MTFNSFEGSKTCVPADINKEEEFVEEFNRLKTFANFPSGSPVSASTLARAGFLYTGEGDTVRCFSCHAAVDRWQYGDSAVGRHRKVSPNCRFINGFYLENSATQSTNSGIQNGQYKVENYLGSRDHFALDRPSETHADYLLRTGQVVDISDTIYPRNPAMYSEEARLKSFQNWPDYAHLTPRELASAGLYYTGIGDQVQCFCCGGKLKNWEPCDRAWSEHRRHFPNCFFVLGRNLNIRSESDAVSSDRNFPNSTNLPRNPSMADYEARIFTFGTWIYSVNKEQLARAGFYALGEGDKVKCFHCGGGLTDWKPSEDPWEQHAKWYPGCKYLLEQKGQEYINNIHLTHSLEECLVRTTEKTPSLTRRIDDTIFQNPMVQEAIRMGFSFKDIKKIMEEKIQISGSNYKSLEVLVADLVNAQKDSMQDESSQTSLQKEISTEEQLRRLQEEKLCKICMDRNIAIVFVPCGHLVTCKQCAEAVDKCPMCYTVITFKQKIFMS

On to `CCOC(=O)C[C@H]1[C@H](OC(=O)c2ccc(C(=O)c3ccccc3)cc2)[C@@H](NC(=O)c2ccccc2)c2cc(OCCCO)ccc2N1C(=O)c1ccc2ccccc2n1`, for which the z-score in [1] is -0.524; in [2] it was 0.47 (inactive); in [3] it was -0.145 (inactive); in experiment [5] it was 0.207 (inactive); in experiment [6], -0.0205 (inactive); in experiment [7], -0.674 (inactive). Moreover, the z-score in [8] was -0.374 (inactive); in [9], -0.0826. Also, the results for the composite z-score in experiment [4] and in experiment [10] were -0.0918 (inactive) and 0.0997, respectively.

With `CC(=O)NCCCC[C@@H]1NC(=O)[C@@H]2C[C@H](C(=O)NCCCCCNC(=O)CS)[C@H](c3cccc(OCCO)c3)N2C1=O`, the z-score is 0.77 in experiment [1]; -0.719 (inactive) in experiment [2]; 1.37 (inactive) in experiment [3]; 0.879 (inactive) in [5]; -0.86 (inactive) in [6]; 0.295 (inactive) in experiment [7]. Also, the z-score in experiment [8] is -0.171 (inactive); in experiment [9], 0.739. Also, the composite z-score in experiment [4] is -29.3 (active); in experiment [10], -0.13.

Consider `C=CCN1C(=O)[C@]2(O[C@H](CCn3cc([C@H](O)c4ccccc4)nn3)[C@@H]([Si](C)(C)c3ccc(OC)cc3)[C@@H]2C)c2ccccc21`, for which the z-score in experiment [1] is -1.25; in experiment [2] it was -0.242 (inactive); in experiment [3] it was -1.68 (inactive); in experiment [5], 1.29 (inactive); in experiment [6] it was 0.507 (inactive); in experiment [7] it was 0.617 (inactive). Besides, the z-score in experiment [8] is 0.169 (inactive); in experiment [9], -1.69. Moreover, the results for the composite z-score in experiment [4] and in [10] were -0.591 (inactive) and -0.104, respectively.

In the case of `CC#CC(=O)Oc1ccccc1C=CC(=O)OCC`, the z-score in experiment [1] is 1.86; in experiment [2], -10.4 (active); in [3], 0.302 (inactive); in [5] it was 1.21 (inactive); in experiment [6], -1.34 (inactive); in experiment [7] it was 0.23 (inactive). Besides, the z-score in experiment [8] is 0.51 (inactive); in experiment [9] it was 0.485. The composite z-score in experiment [4] was -0.155 (inactive); in experiment [10], -0.162.

Regarding `O=C1C[C@@](C(=O)NCC(F)(F)F)(c2ccc([N+](=O)[O-])cc2)[C@@H](c2ccc(CO)cc2I)N1C1CCCCC1`, the z-score is -0.0199 in experiment [1]; -0.805 (inactive) in experiment [2]; 0.233 (inactive) in [3]; 0.609 (inactive) in experiment [5]; 0.195 (inactive) in [6]; -0.218 (inactive) in experiment [7]. Moreover, the z-score in [8] is -0.182 (inactive); in experiment [9], -0.589. For the same compound, the composite z-score in experiment [4] was -0.277 (inactive); in [10] it was -0.0172.

Consider `CCCCCN1CC=CC23O[C@@H]4C=CCCOC(=O)C4[C@H]2C(=O)N(CCCCCO)[C@@H]3C1=O` (stereo not given in full), for which the z-score in experiment [1] was 0.476; in [2] it was 0.388 (inactive); in experiment [3], 0.66 (inactive); in [5], -0.304 (inactive); in experiment [6], 0.467 (inactive); in experiment [7], 0.685 (inactive). In addition, the z-score in experiment [8] was 0.67 (inactive); in [9], 0.802. Also, the figures for the composite z-score in experiment [4] and in [10] were -0.185 (inactive) and 0.263, respectively.

`COC(=O)[C@@]1(CCS(=O)(=O)c2ccccc2)N=C(c2ccc(OCCCO)cc2)O[C@H]1c1ccccc1CN=[N+]=[N-]`: the z-score in [1] was -0.882; in experiment [2], 1.38 (inactive); in experiment [3], -3.13 (inactive); in experiment [5], 0.92 (inactive); in experiment [6], 0.642 (inactive); in experiment [7] it was 0.163 (inactive). For the same compound, the z-score was -0.154 (inactive) in experiment [8] and -2.55 in [9]. The composite z-score was 0.484 (inactive) in experiment [4] and 0.316 in [10].

For the compound `Cc1ccc([C@@H]2C[C@@H](Sc3ccccc3)[C@H](C(=O)O)CN2S(=O)(=O)c2ccc(C)cc2)cc1`, the z-score was 0.391 in experiment [1]; -1.58 (inactive) in [2]; -1.48 (inactive) in [3]; 0.657 (inactive) in experiment [5]; 0.455 (inactive) in experiment [6]; -0.634 (inactive) in experiment [7]. Further, the results for the z-score in [8] and in [9] were -0.518 (inactive) and -0.738, respectively. The composite z-score was -0.351 (inactive) in [4] and 0.312 in [10].

Consider `CCOC(=O)[C@H]1C/C=C/C[C@H](C(=O)OCC)C(=O)O[C@H]2[C@@H](OC)O[C@H](CO)[C@@H](OC(=O)c3c(OC)cccc3OC)[C@@H]2OC1=O`, for which the z-score in [1] is -3.51; in experiment [2], -0.964 (inactive); in [3], -3.73 (inactive); in experiment [5], 0.498 (inactive); in experiment [6] it was 0.996 (inactive); in experiment [7], 0.0332 (inactive). Besides, the values for the z-score in experiment [8] and in [9] were 0.328 (inactive) and -3.51, respectively. Further, the composite z-score in experiment [4] is -0.232 (inactive); in experiment [10], -0.102.
